This note sets out measurements from PubChem BioAssay (NCATS).

Unmarked numbers belong to inactive results. Inconclusive results are not listed. Active and inactive are the calls of the source. Unless noted, calls follow the shape of the full dose curve. Where only a bound is given, the exact number is not on record here.

Sequence of Glucocorticoid receptor (Homo sapiens) (P04150 whole entry, looked up, the tested form may be a part): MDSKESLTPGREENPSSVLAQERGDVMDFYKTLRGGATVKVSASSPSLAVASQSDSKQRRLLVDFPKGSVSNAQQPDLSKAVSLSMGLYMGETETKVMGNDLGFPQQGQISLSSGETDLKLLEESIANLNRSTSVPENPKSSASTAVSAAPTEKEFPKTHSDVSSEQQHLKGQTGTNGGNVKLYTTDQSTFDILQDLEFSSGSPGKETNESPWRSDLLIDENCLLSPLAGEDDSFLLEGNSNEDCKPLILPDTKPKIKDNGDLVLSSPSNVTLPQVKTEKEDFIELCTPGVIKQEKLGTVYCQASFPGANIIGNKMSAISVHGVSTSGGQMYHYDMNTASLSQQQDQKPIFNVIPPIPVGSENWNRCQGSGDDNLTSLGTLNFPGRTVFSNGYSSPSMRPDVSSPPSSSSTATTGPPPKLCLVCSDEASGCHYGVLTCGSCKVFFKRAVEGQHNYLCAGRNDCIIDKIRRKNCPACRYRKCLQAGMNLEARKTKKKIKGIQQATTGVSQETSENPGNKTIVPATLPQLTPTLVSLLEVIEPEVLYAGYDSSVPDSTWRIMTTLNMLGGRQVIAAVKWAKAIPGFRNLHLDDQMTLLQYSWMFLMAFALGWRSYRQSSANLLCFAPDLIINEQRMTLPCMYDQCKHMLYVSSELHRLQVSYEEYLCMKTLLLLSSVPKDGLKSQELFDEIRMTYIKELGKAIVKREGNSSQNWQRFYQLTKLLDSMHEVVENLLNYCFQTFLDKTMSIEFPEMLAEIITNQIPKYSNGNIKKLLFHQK

The first assay has as its target Glucocorticoid receptor (Homo sapiens) (UniProt P04150). Nature of the assay: GR-EFC Redistribution (AID 451). Also: potency is read from the fitted curve at half-maximal effect. As to conditions: CHO-K1 GR-EFC translocation, beta-gal luminescence, 2 h. The essentials:
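CHO-K1 cells stably expressing nuclear-localized β-gal enzyme acceptor and GR fused C-terminally to the enzyme donor fragment; ligand-driven nuclear translocation restores β-gal by complementation. Compounds titrated up to 46 uM final, 2 h at 37 °C; luminescence read.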
In the case of `O=c1cccc2n1C[C@@H]1C[C@H]2CN2CCCC[C@H]12`, the Potency was above 46 µM.
With `CN[C@H]1[C@H]2[C@H]3CCN2C[C@@H]1O3`, the Potency was above 46 µM.
On the same count and under the same terms, the same measure for `COc1ccc2c(c1O)-c1c(OC)c(OC)cc3c1[C@@H](C2)N(C)CC3`: above 46 µM; for `CN1CCc2cc3c(cc2[C@@H]1[C@H]1OC(=O)c2c1ccc1c2OCO1)OCO3`: above 46 µM.

A further assay concerns the target Mitogen-activated protein kinase 10 (Mus musculus) (UniProt Q61831). As to the kind of experiment: JNK3 AlphaScreen Assay (AID 530; active = well fitted curve in either direction with a large enough effect, not every such curve was filed as active;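 also: kinase came from lysate of stimulated human HepG2 cells; % is scaled to controls: 0 for no effect and ±100 for the full control effect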). The settings on record: JNK3 lysate, c-Jun phosphorylation; series mostly up to 57.1 µM; activity change, negative = inhibition: at the top concentration. Put shortly: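 JNK3 came from HepG2 lysates pre-activated with IL-1beta and TNF-alpha and phosphorylated biotinylated GST-cJun (1-79) at 10 uM ATP, pH 7.6, room temperature. Compounds were titrated. AlphaScreen signal used anti-phospho-cJun (Ser73) antibody.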
On the technique in general: Bead proximity is the source of the signal in Alpha formats.
`O=c1cccc2n1C[C@@H]1C[C@H]2CN2CCCC[C@H]12`: the “activity change, negative = inhibition” value was -19.5%.
On to `CN[C@H]1[C@H]2[C@H]3CCN2C[C@@H]1O3`, for which the “activity change, negative = inhibition” value is 6.9%.
Turning to `CN1CCc2cc3c(cc2[C@@H]1[C@H]1OC(=O)c2c1ccc1c2OCO1)OCO3`, the “activity change, negative = inhibition” value was 13.3%.

For another assay, the target named is Cytochrome P450 2C9 (Homo sapiens) (UniProt P11712). As to the kind of experiment: qHTS Assay for Inhibitors and Substrates of Cytochrome P450 2C9 (AID 883; active = well fitted inhibition curve with a large enough effect; also: nearly all actives have a fitted effect of over 60% in size; also: potency is read from the fitted curve at half-maximal effect; as to activity change, negative = inhibition: % is scaled to controls: 0 for no effect and ±100 for the full control effect). The settings on record: recombinant CYP2C9, luciferin-H luminescence, 60 min; series mostly up to 57.1 µM; activity change, negative = inhibition: at the top concentration. Put shortly: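 Human CYP2C9 (10nM) hydroxylated Luciferin-H (100uM, at its KM) to luciferin in 25mM KPO4. Compound was preincubated 10 min at 37C, then NADPH regeneration started a 60 min reaction at 37C. Luminescence was read after detection reagent, normalized to 57uM sulphaphenazole.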
Sequence of Cytochrome P450 2C9 (Homo sapiens) (P11712 whole entry, looked up): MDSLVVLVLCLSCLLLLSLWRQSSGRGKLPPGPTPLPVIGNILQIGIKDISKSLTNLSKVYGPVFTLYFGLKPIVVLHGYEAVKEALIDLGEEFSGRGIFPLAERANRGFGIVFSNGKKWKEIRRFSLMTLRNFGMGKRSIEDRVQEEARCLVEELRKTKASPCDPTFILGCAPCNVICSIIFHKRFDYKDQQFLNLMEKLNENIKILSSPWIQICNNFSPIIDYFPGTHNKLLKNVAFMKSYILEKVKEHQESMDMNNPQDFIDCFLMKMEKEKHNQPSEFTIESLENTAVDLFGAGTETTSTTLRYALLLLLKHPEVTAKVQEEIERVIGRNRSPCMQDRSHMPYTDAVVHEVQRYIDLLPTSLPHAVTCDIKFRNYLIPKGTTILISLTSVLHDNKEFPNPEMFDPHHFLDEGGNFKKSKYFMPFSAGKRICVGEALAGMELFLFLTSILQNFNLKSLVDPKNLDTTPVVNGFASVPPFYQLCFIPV
Turning to `O=c1cccc2n1C[C@@H]1C[C@H]2CN2CCCC[C@H]12`, the “activity change, negative = inhibition” value was 5.4%.
`CN[C@H]1[C@H]2[C@H]3CCN2C[C@@H]1O3`: the “activity change, negative = inhibition” value was 26%.
Regarding `COc1ccc2c(c1O)-c1c(OC)c(OC)cc3c1[C@@H](C2)N(C)CC3`, the “activity change, negative = inhibition” value is -7.96%.
On to `CN1CCc2cc3c(cc2[C@@H]1[C@H]1OC(=O)c2c1ccc1c2OCO1)OCO3`, for which the Potency was 3.98 µM (active).
